Screening data: PubChem, National Center for Advancing Translational Sciences (NCATS)
A selection: hits, their analogues and other compounds. The true share with any hit is near 19%.
ELG1 DNA repair – blocks ELG1-dependent DNA repair in HEK293T cells; 330,000 compounds, 2.3% hits; AID 504467; Potency, µM (series often up to 46.1 µM), usual class: inhibitors; HEK293T ELG1-luciferase reporter, luminescence, 16 h; DNA damage induced by 5-fluorouridine; further: nearly all actives have a fitted effect of over 55% in size
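Quantitative HTS, concentration-response format. 2,000 cells/well co-treated with 5-fluorouridine and compound, 16 hr in 5% CO2 at 37 °C; ONE-Glo luminescence read after 30 min.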
Giardia kill – Giardia lamblia killing. Giardia lamblia trophozoite viability. activity change, % at 7.66 µM, hits read low. 340,000 compounds, 0.15% hits; in the data active means activity change below about -80%; inconclusive means between about -30% and that limit;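 further: parasites exposed to compound for two days anaerobically before the ATP read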
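Trophozoite viability was measured as ATP-dependent luminescence, read 15-30 min after reagent addition. Before that, parasites at 100 cells/well were exposed to compounds for 48 h, anaerobically, at 37 deg C.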
TDP1 block – inhibitors of human tyrosyl-DNA phosphodiesterase TDP1; Q9NUW8; recombinant TDP1, AlphaScreen DNA substrate cleavage; Potency, µM (highest dose often 130 µM), most hits filed as inhibitors; 350,000 compounds, 0.28% hits; AID 485290; further: nearly all actives have a fitted effect of over 40% in size
Target sequence (Q9NUW8 whole entry, looked up): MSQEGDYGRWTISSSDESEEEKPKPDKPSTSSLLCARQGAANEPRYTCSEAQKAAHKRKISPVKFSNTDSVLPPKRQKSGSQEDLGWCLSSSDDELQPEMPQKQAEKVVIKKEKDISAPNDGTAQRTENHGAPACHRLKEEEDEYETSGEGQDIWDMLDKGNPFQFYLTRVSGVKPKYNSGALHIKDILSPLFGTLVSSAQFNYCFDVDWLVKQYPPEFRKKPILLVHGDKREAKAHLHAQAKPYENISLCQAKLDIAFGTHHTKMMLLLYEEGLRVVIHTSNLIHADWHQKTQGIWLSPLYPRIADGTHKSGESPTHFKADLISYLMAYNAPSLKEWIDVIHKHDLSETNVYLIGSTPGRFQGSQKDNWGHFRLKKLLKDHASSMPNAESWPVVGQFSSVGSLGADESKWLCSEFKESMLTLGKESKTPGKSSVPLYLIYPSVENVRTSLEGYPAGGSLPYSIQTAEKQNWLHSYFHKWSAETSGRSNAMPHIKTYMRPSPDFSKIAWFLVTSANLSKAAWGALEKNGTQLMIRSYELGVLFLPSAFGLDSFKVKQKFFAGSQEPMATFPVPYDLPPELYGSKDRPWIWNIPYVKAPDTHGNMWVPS
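Steps: enzyme plus compound, 15 min RT; add biotin/phosphotyrosine-FITC oligonucleotide (15 nM final), react 5 min; add donor/acceptor beads (10 ug/ml final), 10 min; read AlphaScreen. Tdp1 at 1 nM final.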
TDP1 cell CPT – growth inhibition of DT40 Tdp1-/-;hTDP1 cells with camptothecin (screen for TDP1 inhibitors). chicken DT40 Tdp1-/-;hTDP1 cells + 20 nM CPT, ATP luminescence, 48 h. Potency, µM (highest dose often 46.2 µM), usual class: inhibitors. 420,000 compounds, 12% hits. AID 686979; further: nearly all actives have a fitted effect of over 55% in size
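Chicken DT40 Tdp1-/- cells complemented with human TDP1, 400 cells/well, exposed to compounds plus 20 nM camptothecin for at least 48 h at 37 C; viability read as ATP content by CellTiter-Glo luminescence.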
DT40 TDP1 no CPT – qHTS for Inhibitors of human tyrosyl-DNA phosphodiesterase 1 (TDP1): qHTS in cells in absence of CPT; 420,000 compounds, 15% hits; DT40 Tdp1-/- hTDP1 cells, no CPT, ATP luminescence, 48 h; Potency, µM (doses to about 46.2 µM), usual class: inhibitors; further: nearly all actives have a fitted effect of over 55% in size
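Luminescent ATP content (CellTiter-Glo) served as the growth readout. Knockout chicken DT40 cells expressing human TDP1 were exposed to compounds without camptothecin for a minimum 48 hr at 37 °C.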
IL1B secr inh – blocks inflammasome-driven IL-1 beta release; 360,000 compounds, 4.7% hits; activity change, % at 57.5 µM; THP-1 LPS/ATP IL-1B secretion, AlphaLISA, 16 h; stronger effect = lower value; in the data active means activity change below about -50%; inconclusive means mostly about -30% to -49%
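Secreted IL-1B measured by AlphaLISA bead assay after 16 h compound exposure of THP-1 cells; compounds (final up to 57.5 uM) added 1 h before LPS (250 ng/mL) and ATP (1.25 mM) stimulation; lower signal means less secretion.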
A number is an active result; - = inactive; ? = inconclusive; . = no result given; [ ] = dose if it differs, or a comment. Unless noted, the call rests on the fitted dose curve; in most records, active means well fitted curve in the direction sought with a large enough effect; inconclusive means small, poorly fitted or top-dose-only effect, or another doubt; inactive means no such curve, though single readings can be large; an effect the other way counts as inactive or inconclusive.

SMILES	ELG1 DNA repair	Giardia kill	TDP1 block	TDP1 cell CPT	DT40 TDP1 no CPT	IL1B secr inh
O=C(Nc1ccc(N2CCCC2)cc1)c1cc2ccccc2o1	?	-	-	-	?	-
Fc1ccc(Nc2nc3ccccc3n3cnnc23)c(F)c1	.	.	-	-	-	.
O=C1c2ccccc2NC(c2ccc(F)cc2)N1Cc1ccco1 (stereo not given)	-	-	-	-	-	-
CCCCNC(=O)C[C@@H]1C[C@@]2(C(=O)OCC)CCC=C2N(Cc2ccccc2)C1=O	.	.	.	-	-	-
CCCCCOc1ccc(C(=O)CCN2CCOCC2)cc1	?	-	.	5.8µM	8.2µM	-
CCOc1ccc2nc(NC(=O)C3CCN(C(=O)c4ccco4)CC3)sc2c1	?	-	-	?	?	?
CCOc1cc(/C=C2\CCC/C(=C\c3cc(Cl)c(O)c(OCC)c3)C2=O)cc(Cl)c1O	6.5µM	-	-	?	6.5µM	-100
Cn1nccc1C(=O)N1CCCC(C(=O)c2cccc3ccccc23)C1 (stereo not given)	-	-	-	?	23µM	-
Cc1cccc(N2CCN(C(=O)CCCn3ncn4c(cc5occc54)c3=O)CC2)c1C	.	.	-	?	25.9µM	.
COc1cc(/C=N\NC(=O)c2ccc(C)nc2)ccc1OC(=O)c1cccc(F)c1	-	-	-	?	?	-
CCOC(=O)C1CCCN(C(=O)c2cc(-c3ccc(F)cc3)nc3ccccc23)C1 (stereo not given)	-	-	-	?	14.6µM	-
CCn1ncc(/C=N/NC(=O)c2cc(Cl)ccc2OC)c1C	-	-	-	-	-	-
Cn1c(N)c(C(=O)Nc2ccc(-c3ccccc3)cc2)sc1=S	-	-	-	23µM	21µM	-
O=C(Nc1nc(-c2cc(Cl)sc2Cl)cs1)c1ccc(Br)s1	-	-	-	18µM	16µM	-
COc1ccc(C(CNCC(O)COc2c(C)ccc(C)c2C)N(C)C)cc1 (stereo not given)	-	-	.	26µM	12µM	-
COC(=O)C1C(=O)C2=C(CC1C)NC(C)=C(C(=O)OC1CCCCC1)C2c1ccc(N(C)C)cc1 (stereo not given)	?	-	-	?	16.4µM	-
COc1ccc(Cn2c(SCc3ccc(C)cc3)nc3cc(OC)c(OC)cc3c2=N)cc1Cl	?	-	-	4.11µM	2.31µM	-121.4
COc1ccc(N(CC(=O)NCCc2ccc(OC)c(OC)c2)S(=O)(=O)c2ccc(OC)c(OC)c2)cc1	-	-	.	?	?	-
CS/C(=C/[N+](=O)[O-])Nc1cccc2c1C(C)CC2(C)C (stereo not given)	-	-	-	-	-	-
CC(/C=N/NC(=O)c1nnn(-c2nonc2N)c1CN1CCCCC1)=C\c1ccccc1	-	-	-	?	?	-
COc1cccc(NS(=O)(=O)c2ccc3[nH]cc(C(=O)NCCC(C)C)c(=O)c3c2)c1	18.4µM	-	-	10.3µM	14.6µM	-
CCN1C[C@@H]2[C@@H]3C(=O)N(Cc4ccccc4)C(=O)[C@@H]3[C@](CC)(C1=O)N2C(=O)c1ccc(C(F)(F)F)cc1	-	-	-	-	-	-
CCCCn1nnc(NC(=S)NC(=O)c2ccc(OCC)c([N+](=O)[O-])c2)n1	-	-	-	?	20.6µM	-
C[C@@]12CCC(=O)C=C1CC[C@@H]1[C@@H]2[C@H](O)C[C@]2(C)[C@@H]1CC[C@]2(O)C(=O)CO	.	.	-[21 µM]	.	.	.
O=[N+]([O-])c1ccc(NCCCN2CCOCC2)c([N+](=O)[O-])c1	-	?	-	-	-	-
SMILES	ELG1 DNA repair	Giardia kill	TDP1 block	TDP1 cell CPT	DT40 TDP1 no CPT	IL1B secr inh
Cc1ccn2c(Nc3ccc4c(c3)OCO4)c(-c3ccc(C)o3)nc2c1	.	.	-	15µM	?	.
Cc1cccc(C)c1OCC(N)C(C)C (stereo not given)	-	-	-	-	-	-57
Cc1cc(O)ccc1NC(=O)Cc1cccc2ccccc12	.	-	.	-	-	-
COc1ccc(-c2cc(C)no2)cc1S(=O)(=O)N1CCN(c2ccccc2F)CC1	-	-	-	?	?	-
COc1ccc(-c2nnc(SCC(=O)c3ccc(O)cc3O)o2)cc1	?	-	-	-	-	-
COCCOC1CCN(Cc2cn(Cc3ccccc3)nc2-c2cc3ccccc3o2)CC1	?	-	-	?	16.4µM	-
O=[N+]([O-])c1ccc(CSc2ncnc3ccccc23)cc1	?	-	-	?	?	-73
COC(=O)C1=C(C)NC(=O)CC1c1cc2c(cc1Br)OCO2 (stereo not given)	?	-	-	-	-	-
O=c1oc2ccccc2cc1-c1cn2cc(Cc3ccc(Br)cc3)sc2n1	.	.	-	1.3µM	0.581µM	.
CSCC[C@H](NC(=O)[C@H](CC(C)C)N(C)C(=O)[C@@H]1CCCN1C(=O)[C@H](Cc1ccccc1)NC(=O)[C@H](Cc1ccccc1)NC(=O)CCC(C)N)C(=O)O (stereo not given in full)	.	.	-	.	.	.
COc1ccccc1CNc1nc(NCc2ccc(C)cc2C)c2sccc2n1	.	.	.	4.6µM	9.2µM	-80
N#Cc1ccccc1OC1=NS(=O)(=O)c2ccccc21	.	.	-	.	.	.
O=C(Nc1ccc(O)cc1)c1cccc(Oc2ccc([N+](=O)[O-])cc2)c1	-	-	-	?	18.4µM	-67.6
CCCNC(=O)NCCc1c(C)[nH]c2ccccc12	-	-	-	-	-	-
Oc1csc(Cc2nc(-c3ccccc3F)cs2)n1	?	-	-	?	-	-
COc1cc(C2C3=C(COC3=O)Oc3cc4c(cc32)OCO4)cc(OC)c1OC (stereo not given)	.	-	-	0.184µM	0.146µM	-
O=C(O)C1C=Cc2ccccc2N1C(=O)c1ccccc1 (stereo not given) (tested in a mixture with another compound)	.	-	.	-	-	-
O=C1C(=O)N(C2CCN(C(=O)c3ccccc3F)CC2)CCN1Cc1ccc(F)cc1	.	.	-	-	-	.
Cc1ccc(N2CC(c3nnc(Cc4ccc(F)cc4)o3)CC2=O)cc1 (stereo not given)	.	.	-[12.3 µM]	-	-	.
O=C(NCc1ccccc1Cl)c1cnc2sc(N3CCOCC3)nn2c1=O	.	.	-	-	-	.
COC(=O)C1=C(C)N(CC2CC2)C(=O)N[C@H]1CCc1ccccc1	.	.	-	.	.	.
Cn1c(C(=O)NN)cc2cc(OCc3ccccc3)ccc21	.	-	.	-	-	-
CC1(CCc2ccc3c(c2)OCO3)NCCc2c1[nH]c1ccccc21 (stereo not given)	-	-	.	?	18.4µM	-57.5
CC(=O)c1ccc(N2CCN(C(=O)C3CCN(S(=O)(=O)c4c(C)noc4/C=C/c4ccc(C)cc4)CC3)CC2)cc1	.	.	-	6.5µM	2.6µM	.
COc1cccc(/C=C2\Sc3ccc(C(=O)NCc4cccnc4)cc3N(C)C2=O)c1	?	-	-	?	?	-82
O=C(NCCS(=O)(=O)N1CCCCCC1)c1ccccc1	-	-	-[0.505 µM]	-	-	-
COc1ccc(NS(=O)(=O)c2c(C)nc3scc(C)n3c2=O)cc1	.	.	-	-	?	.
